Measurements as given in PubChem BioAssay AID720697 (Broad Institute, 2013).
Entries with a potency or affinity are not part of this list. Records with an inconclusive call do not appear. Values without a mark were called inactive.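 Rule for the calls: active = signal loss with fitted half-maximal concentration at or below twice the top valid tested dose in every test run; inconclusive = runs disagree, flat 30 to 70% signal loss, or poor fit; inactive = all runs flat, opposite direction, or potency beyond limit.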

experiment: HEK293T cytotoxicity, dose response, cytotoxicity control for miR-122 modulator project, cell-based, inhibitor set, cherry-pick, set 2 (AID 720697); conditions: HEK293T viability, CellTiter-Glo luminescence, 48 h; series mostly up to 26 µM; activity change, negative = cytotoxicity: at the top concentration;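 note: 0% = median of neutral control wells and -100% = MG132 positive control wells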

SMILES	activity change, negative = cytotoxicity
COCC(=O)N(C)C[C@H]1Oc2cc(-c3ccc(C#N)cc3)ccc2S(=O)(=O)N([C@H](C)CO)C[C@H]1C	113%
CC(C)C#Cc1ccc2c(c1)O[C@H](CN(C)C(=O)c1ccncc1)[C@H](C)CN([C@H](C)CO)S2(=O)=O	10.8%
C/C=C/c1ccc([C@@H]2[C@@H](CO)N(C(C)=O)[C@@H]2CN(CC)C(=O)CN(C)C)cc1	39.3%
CN(C)CCCN(C(=O)CCc1ccccc1)c1nc2ccc(Br)cc2s1	22.8%
CN1C(=O)c2cc(NC(=O)c3cccc(F)c3)ccc2OC[C@@H]2O[C@@H](CC(=O)Nc3ccccc3)CC[C@@H]21	138% [at 23.5 µM]
CCNC(=O)C[C@H]1CC[C@@H]2[C@H](COc3ccc(NC(=O)c4cccs4)cc3C(=O)N2C)O1	128%
COc1cccc(C(=O)Nc2ccc3c(c2)C(=O)N(C)[C@H]2CC[C@H](CC(=O)NCc4ccc(F)cc4)O[C@@H]2CO3)c1	117%
COc1ccc(N2CCc3c(C)nc4c(OC)cc(OC)cc4c32)c(OC)c1	-48.9%
Cc1ccc(-n2ncc(C(=O)Nc3cc(Cl)ccc3C)c2C2CCNCC2)cc1C	-26%
C=CCc1ccccc1OCC(O)CN1CCN(CCN2C(=O)c3cccc4cccc(c34)C2=O)CC1 (centres undefined)	-23.8%
CNC[C@@H]1Oc2cc(C#Cc3cccc(OC)c3)ccc2S(=O)(=O)N([C@@H](C)CO)C[C@@H]1C	-74.1%
OCc1ccc(-c2nn(Cc3ccccc3)c3ccccc23)o1	13.4%
CNC(=O)C[C@@H]1CC[C@@H]2[C@@H](COc3ccc(NC(=O)NC(C)C)cc3C(=O)N2C)O1	32.5%
CNC(=O)C[C@H]1CC[C@@H]2[C@H](COc3ccc(NC(=O)c4ccc(OC)cc4)cc3C(=O)N2C)O1	61.1%
CCN(C[C@H]1[C@H](c2ccccc2)[C@H](CO)N1C(=O)COC)S(C)(=O)=O	222% [at 23.5 µM]
CCC(=O)N1[C@H](CN(CC)C(=O)c2ccccc2)[C@@H](c2ccccc2)[C@@H]1CO	55.3%
CC(=O)Nc1ccc(S(=O)(=O)Nc2ccc(S(=O)(=O)Nc3nc(C)cc(C)n3)cc2)cc1	100%
CCCNC(=O)N1C[C@@H]2[C@H](c3ccccc31)[C@H](CO)N2C(=O)C1CCOCC1	11.1%
CC(C)Oc1ccc(CNCCC2(C(C)C)CCOC(C)(C)C2)cc1 (centres undefined)	76.1%
CCCNC(=O)N1C[C@@H]2[C@H](c3ccccc31)[C@@H](CO)N2Cc1cc(F)ccc1F	30.6% [at 23.5 µM]

SMILES	activity change, negative = cytotoxicity
CC(C)NC(=O)N1C[C@@H]2[C@H](c3ccccc31)[C@H](CO)N2Cc1ccccc1	3.17% [at 23.5 µM]
Cc1ccnc(Nc2nc(-c3c(C)nc4sccn34)cs2)c1	-69.2%
CC(C)NC(=O)N(C)C[C@H]1Oc2cc(C#C[C@H](C)O)ccc2S(=O)(=O)N([C@@H](C)CO)C[C@H]1C	70.4%
C/C=C/c1ccc([C@@H]2[C@H](CO)N(Cc3ccccn3)[C@H]2CNC(=O)CC)cc1	82.8%
CCNC(=O)C[C@H]1CC[C@H]2[C@@H](COc3ccc(NC(=O)c4ccccc4)cc3C(=O)N2C)O1	118%
COc1cccc(-c2ccc3c(c2)O[C@H](CN(C)C(=O)C2CCOCC2)[C@H](C)CN([C@@H](C)CO)S3(=O)=O)c1	53%
CC1(C)CC(=O)c2cnc(NC(=O)c3ccco3)nc2C1	55.7%
CC(=O)N(C[C@@H]1N[C@@H](CO)[C@H]1c1ccc(-c2ccccc2)cc1)C(C)C	51.5%
CNC[C@H]1Oc2cc(C#CC3CCCC3)ccc2S(=O)(=O)N([C@H](C)CO)C[C@H]1C	31.7%
COc1ccc(-c2cc(-c3nc4ccccn4c3NCc3ccccc3)ccc2OC)cc1	49.3%
C/C=C/c1ccc([C@H]2[C@H](CO)N[C@@H]2CN(CC)C(=O)c2cccnc2)cc1	72.5%
COc1ccc(C(C#N)Nc2ccc(C)cc2)cc1 (centres undefined)	1.55%
C[C@@H]1CN([C@H](C)CO)S(=O)(=O)c2ccc(/C=C/c3ccccc3)cc2O[C@@H]1CN(C)C(=O)c1cccnc1	72.3%
CN1C(=O)c2cc(NS(=O)(=O)c3ccc(Cl)cc3)ccc2OC[C@H]2O[C@H](CC(=O)N3CCc4ccccc4C3)CC[C@@H]21	-27.9%
C/C=C/c1ccc([C@@H]2[C@@H](CO)N(Cc3ccccn3)[C@H]2CNC(=O)CC)cc1	51.4% [at 23.5 µM]
COC(=O)C[C@H]1CC[C@@H]2[C@@H](COc3ccc(NC(=O)Nc4ccc(Cl)cc4)cc3C(=O)N2C)O1	128%
CCN(C[C@@H]1[C@@H](c2ccccc2)[C@@H](CO)N1C(=O)COC)S(C)(=O)=O	-30.5% [at 23.5 µM]
O=C(CNCCC1=CCCCC1)Nc1ccccc1N1CCCCCC1	-14.3%
CCC(=O)N1C[C@H]2[C@@H](c3ccccc31)[C@H](CO)N2Cc1cc(F)ccc1F	39.1%
